Data as given in PubChem BioAssay AID2685 (National Center for Advancing Translational Sciences (NCATS), 2010).
Among all 320,000 compounds or so, about 2,100 (0.66%) were called active. Roughly 53% stayed inconclusive and do not appear here. Calls come from the whole dose curve; as a rule, active = well fitted inhibition curve with a large enough effect in the signal ratio, with a control signal flat (not every such curve was filed as active); inconclusive = small, poorly fitted or top-dose-only effect, or effect the other way, or a change in a side signal; inactive = flat fitted curve, though single readings scatter; the % refers to the signal ratio. For the sample, actives were picked, then their nearest neighbours and some compounds at random.

Assay: qHTS Assay for Lipid Storage Modulators in Drosophila S3 Cells;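 for cell number change: cells counted by Cell Tracker Red CMTPX staining in the red channel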; for lipid storage change, negative = inhibition: % is set by controls: 0 for no effect and ±100 for the full control effect
Settings: BODIPY lipid droplet fluorescence, 18-24 h, cells fed with added oleic acid; cell number change: measured here: cell count max response; series mostly up to 46.1 µM
Procedure, shortened: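 Drosophila S3 cells loaded with oleic acid (400 uM, as added) and compounds at several concentrations; lipid droplets imaged by 488-nm laser-scanning cytometry, 500–530 nm intensity and object ratio to cell channel. Percent activity normalized to 20 uM Triacsin C.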
Potency is the fitted concentration of half-maximal effect.

Compound	Potency	cell number change	outcome	lipid storage change, negative = inhibition
Cc1cc2c3c(ccc(C)c3n1)N=CN2c1ccccc1	inactive	–	–	–
CN(C)S(=O)(=O)c1cccc(NC(=S)N2CCc3ccccc32)c1	inactive	–	–	–
Cc1ccc(S(=O)(=O)N2CCN(S(=O)(=O)N3CCC(C)CC3)CC2)c(C)c1	inactive	12.8%	–	–
CN(c1ccccc1)c1ccc(/C=C(\C#N)c2nnc3n2CCCCC3)cc1[N+](=O)[O-]	inactive	0.8%	–	–
Cc1cc([N+](=O)[O-])nn1CCC(=O)Nc1nccs1	inactive	0.24%	–	–
CCOC(=O)c1ccc(NS(=O)(=O)c2c(C)[nH]c(C)c2C(=O)N2CCCCC2)cc1	inactive	–	–	–
Cc1ccc(C(=O)CCC(=O)OCc2nnc(-c3ccccc3)o2)cc1	inactive	–	–	–
CC(=O)c1ccc([N+](=O)[O-])c(CS(=O)(=O)c2ccc(Cl)cc2)c1	inactive	12.3%	–	–
O=C(NCCO)C1(c2ccc(Cl)cc2)CCCC1	20.6 µM (active)	-14.3%	–	–
CCOc1ccc(N(CC(=O)NCC2CCCO2)S(=O)(=O)c2ccc(OC)c(OC)c2)cc1 (centres undefined)	inactive	14.4%	–	–
Cn1cnnc1SCC(=O)N1c2ccccc2-c2c(ssc2=S)C1(C)C	inactive	1.3%	–	–
COc1cc(/C=C(/C(=O)c2cccs2)c2nc3ccccc3[nH]2)ccc1O	inactive	-19%	–	–
CC(NC(=O)CCl)c1ccc(Cl)c(Cl)c1 (centres undefined)	23.1 µM (active)	-24.5%	–	–
O=C(CCCCC(=O)NCCCc1ccccc1)NCCCc1ccccc1	20.6 µM (active)	-16.3%	–	–
O=C(O)c1ccc(NC2=C(N3CCOCC3)C(=O)c3ccccc3C2=O)cc1	inactive	-2.96%	–	–
CC(=O)Nc1cccc(NC(=O)c2cccc(OCc3ccccc3)c2)c1	inactive	-0.179%	–	–
CC(C)(C)NC(=O)NC(=O)COC(=O)Cn1cnc2ccccc2c1=O	inactive	-17.2%	–	–
COc1ccc2c(C)cc(N3CCOCC3)nc2c1	4.61 µM (active)	-8.65%	–	–
CCCS(=O)(=O)N1CCN(C(=O)c2cccnc2)CC1	inactive	–	–	–
COc1cc(C(=O)NC2CCCc3c2cnn3-c2ccccc2F)cc(OC)c1OC (centres undefined)	16.4 µM (active)	22.4%	–	–
CCCCC(=O)N1CCCC(C(=O)OCC)C1 (centres undefined)	inactive	23.1%	–	–
O=S(=O)(NNC(=S)Nc1ccc(S(=O)(=O)Nc2ncccn2)cc1)c1ccc(Br)cc1	inactive	4.32%	–	–
O=C(c1ccccc1Cl)N1CCC(c2nc3c(nnn3Cc3ccco3)c(=O)[nH]2)CC1	inactive	-9.84%	–	–

Compound	Potency	cell number change	outcome	lipid storage change, negative = inhibition
CCOC(=O)Cn1cc([N+](=O)[O-])c(OC)n1	23.1 µM (active)	-15%	–	–
CC(C)Oc1ccc(C(=O)N2CCN(C(=O)c3ccco3)CC2)cc1	inactive	19.8%	–	–
Cc1ccccc1NC(=O)COC(=O)c1ccc(S(=O)(=O)N2CCCC2)cc1	inactive	10.7%	–	–
COc1ccc(C2(c3ccc(OC)cc3)NC(=O)N(CC(=O)Nc3ccccc3)C2=O)cc1	inactive	10.9%	–	–
Cc1cc(C)c2c(N)c(C(=O)c3ccc(Br)cc3)oc2n1	inactive	-13.1%	–	–
Cc1ccc2c(COC(=O)c3ccccc3Br)cc(=O)oc2c1	inactive	8.73%	–	–
O=C(CN(Cc1ccccc1)C(=O)CCC(=O)Nc1ccccn1)NCc1ccc(F)cc1	inactive	7.92%	–	–
COC(=O)c1ccc(CSc2nc3ccc(S(=O)(=O)N4CCOCC4)cc3[nH]2)cc1	inactive	1.16%	–	–
Cc1cc(C)cc(-n2ccn(CC(=O)NCCc3ccccc3)c(=O)c2=O)c1	inactive	-3.95%	–	–
CNc1oc(-c2ccc(F)cc2)nc1S(=O)(=O)c1ccccc1	inactive	11.1%	–	–
O=C(NCc1ccco1)C(c1ccc(F)cc1)N(CC1CCCO1)C(=O)Cn1nnc2ccccc21 (centres undefined)	inactive	-18.6%	–	–
CC(=O)N1CCOc2ccc(S(=O)(=O)N3CCC(C(=O)NCc4ccc(C)cc4)CC3)cc21	inactive	17.2%	–	–
Cc1cc(C)c(OCC(=O)Nc2ccc3c(c2)OCO3)cc1C	inactive	–	–	–
Cc1ccc(C(=O)NNC(=O)c2ccc(S(=O)(=O)N3CCOCC3)cc2)cc1	inactive	13.5%	–	–
Cc1cccn2c(=O)c3cc(C(=O)NCCC4=CCCCC4)n(C)c3nc12	18.4 µM (active)	-17.7%	–	–
CCOC(=O)CNc1c(-c2ccc(O)cc2)nc2ccccn12	inactive	4.87%	–	–
O=C(CNc1cccc(S(=O)(=O)N2CCCC2)c1)Nc1ccc(F)c(F)c1	inactive	2.77%	–	–
O=C(CS(=O)(=O)c1ccccc1)N1CCCCC1	inactive	17.3%	–	–
Cc1sc2ncn(CC(=O)N3CCCCC3)c(=O)c2c1S(=O)(=O)N1CCC(C)CC1	inactive	18.5%	–	–
C=CCn1c(CCNC(=O)c2ccco2)nc2ccccc21	inactive	8.97%	–	–
CCOc1ccc(S(=O)(=O)NC2CCCC2)cc1	inactive	13.5%	–	–
COc1ccc(-c2ccc(NS(=O)(=O)c3cc([N+](=O)[O-])c(C)c([N+](=O)[O-])c3)cc2)nn1	inactive	-13.5%	–	–
CCOCCCn1c(=S)[nH]c2cc(C(=O)NCCc3ccccc3)ccc2c1=O	inactive	–	–	–

Compound	Potency	cell number change	outcome	lipid storage change, negative = inhibition
COc1ccc(CNC(=O)C(c2cccc(C)c2)N(C(=O)c2csnn2)C2CC2)cc1 (centres undefined)	2.06 µM (active)	16.2%	–	–
COc1ccc(C(=O)NCC2(c3ccccc3)CCOCC2)cc1	inactive	16.9%	–	–
COc1ccc(-c2cc(C(=O)NC3CCCC3)no2)cc1	inactive	6.09%	–	–
Cc1cc(C)c2nc(NC(=O)c3ccc([N+](=O)[O-])o3)sc2c1	inactive	8.03%	–	–
S=C(NCCc1ccccc1)NN=C1CCCCCC1	inactive	-23.7%	–	–
O=C(CCCN1C(=O)/C(=C\c2cccs2)SC1=S)Nc1cc([N+](=O)[O-])ccc1O	inactive	–	–	–
COc1ccc(S(=O)(=O)N2CCC(C(=O)N[C@@H](C)C(=O)NCc3ccc(F)cc3)CC2)cc1	inactive	13.5%	–	–
O=C(O)CSc1nnc(-c2ccc(Cl)cc2Cl)n1Cc1ccccc1	5.8 µM (active)	-15.2%	–	–
COc1cc(OC)cc(-c2c(-c3cccs3)c3cc(-c4ccc(N(C)C)nc4)ccc3n2C)c1	inactive	14.6%	–	–
CC(=O)c1ccc(Oc2cc(C(F)(F)F)cnc2C(N)=O)cc1	inactive	26.2%	–	–
Cc1cccc([C@@H]2[C@@H]3C(=O)N(Cc4ccccc4)C(=O)[C@@H]3[C@]3(C)C(=O)N(c4ccc(Br)cc4)C(=O)N23)c1	2.31 µM (active)	17.2%	–	–
Cc1ccccc1C1C(=O)c2ccccc2C1=O	20.6 µM (active)	14.4%	–	–
COc1ccc(S(=O)(=O)NCC(=O)NCc2cc(=O)n(C)c(=O)n2C)cc1C	inactive	10.1%	–	–
Cc1cc(C)cc(N(CC(=O)NC2CCCCC2)C(=O)c2csnn2)c1	6.51 µM (active)	3.85%	–	–
CC(=O)Nc1ccc(SCC(=O)c2ccc(Br)s2)cc1	inactive	5.88%	–	–
O=C(Cn1cnc2c(cnn2-c2ccccc2)c1=O)Nc1ccc(S(=O)(=O)N2CCOCC2)cc1	inactive	-0.435%	–	–
Nc1nc(SCC(=O)Nc2cccnc2Cl)n[nH]1	inactive	–	–	–
CCc1ccc(CN(C(=O)c2oc3ccccc3c2C)C2CCS(=O)(=O)C2)cc1 (centres undefined)	inactive	23.1%	–	–
COC(=O)C1=C(C)NC2=C(C(=O)c3ccccc32)C1c1cccc(OC)c1 (centres undefined)	inactive	-11.6%	–	–
COc1ccc(C(=O)/C=C/Nc2ccc(S(=O)(=O)Nc3nc(C)cc(C)n3)cc2)c(OC)c1	inactive	26.5%	–	–
N#Cc1cncc(-c2ccc3c(c2)OCCOCCOCCOCCOCCO3)n1	inactive	3.78%	–	–
O=c1c(Cl)c(NCc2ccco2)cnn1C12CC3CC(CC(C3)C1)C2	inactive	-8.21%	–	–
Cc1ccc(S(=O)(=O)N(C)c2ccc(C(=O)N3CCC(C(N)=O)CC3)cc2)cc1	23.1 µM (active)	-5.24%	–	–

Compound	Potency	cell number change	outcome	lipid storage change, negative = inhibition
N#CC1(NC(=O)COc2ccccc2[N+](=O)[O-])CCCCC1	inactive	–	–	–
CN(CC(=O)Nc1cccc(F)c1)C(=O)c1cc(-c2ccccc2)nc2ccccc12	–	–	–	3.36% [at 0.0737 µM] (inactive)
COc1ccc(OC)c(N=CC2=C(O)CC(C)(C)CC2=O)c1	inactive	25.1%	–	–
N#C/C(=C\c1ccc(-c2ccc(F)cc2)o1)C(=O)Nc1nc(-c2cccs2)cs1	inactive	-13%	–	–
Cc1ccc(C)c(C2C(=O)c3ccccc3C2=O)c1	inactive	-8.26%	–	–
O=C(c1ccc(F)cc1)C1CCN(C(=O)Nc2ccc(F)cc2F)CC1	inactive	14.5%	–	–
CN1CCN(C(c2cccnc2)c2ccc3cccnc3c2O)CC1 (centres undefined)	inactive	8.11%	–	–
O=C(c1ccc(F)cc1)N1CCN(S(=O)(=O)c2ccc(Br)cc2)CC1	inactive	–	–	–
Cc1ccc(OCCn2cc(C(=O)O)c3ccccc32)cc1	inactive	6.58%	–	–
COc1ccc(CCNC(=O)c2ccc3c(c2)NC(=O)C(C(C)C)N3)cc1OC (centres undefined)	inactive	-27%	–	–
O=C(CN1C(=O)C2CC=CCC2C1=O)NC1=NCCS1 (centres undefined)	inactive	4.96%	–	–
COc1cccc(/C=N/NC(=O)c2nc(-c3ccccc3)cc(-c3ccccc3)n2)c1O	inactive	-7.98%	–	–
O=C1CCc2cc(S(=O)(=O)NC3CCCCC3)cc3c2N1CC3	–	–	inactive [at 0.0737 µM]	–
N#C/C(=C\c1ccccc1OCC(=O)O)c1nc2ccccc2[nH]1	inactive	–	–	–
CCc1ccc(NC(=O)Cn2c(=O)n(CCC(=O)NC3CCN(Cc4ccccc4)CC3)c(=O)c3ccccc32)cc1	inactive	3.79%	–	–
COc1ccc(N2CC(C)Cn3c2nc2c3c(=O)n(CCN3CCOCC3)c(=O)n2C)cc1 (centres undefined)	2.06 µM (active)	5.05%	–	–
COc1ccc(N(CC(=O)NC2CCCC2)C(=O)Cn2nnc(-c3ccc(F)cc3)n2)cc1	inactive	7.89%	–	–
Cc1nc(C)c(C(=O)NCc2ccccc2Cl)o1	8.2 µM (active)	-27.9%	–	–
COc1ccc(OC)c(C(=O)COC(=O)C(CCSC)NC(=O)COc2ccccc2)c1 (centres undefined)	inactive	–	–	–
Cc1cccc(/N=C/c2nc(-c3ccccc3Br)oc2O)n1	inactive	18.5%	–	–
CC(=O)N/C(=C\c1ccccc1)C(=O)OCC(=O)N(C)C1CCCCC1	inactive	11.6%	–	–
CCC(C(=O)NC(C)(C)C)N(Cc1ccccc1Cl)C(=O)c1snc(C(N)=O)c1N (centres undefined)	inactive	-22.3%	–	–
N=c1n(CCN2CCCC2)c2ccccc2n1CC(O)c1ccco1 (centres undefined)	23.1 µM (active)	7.5%	–	–
